Assay results from the supplement of paper PMC11172423.
Values without a mark were called inactive.

Test system: Falciformispora senegalensis CBS197.79
Assay: growth relative to untreated control; higher = less inhibition, active = 20 or less
Summary of the method: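 For each test, a hyphal fragment suspension of M. mycetomatis MM55 or F. senegalensis CBS197.79 was prepared in colourless RPMI 1640 with L-glutamine and MOPS at 68–72% transmission at 660 nm. Exposure to compound at 100 or 25 µM ran for 7 days at 37 °C in 96-well plates, followed by viability reading with MTS (2 h, 490 nm) or resazurin (600 nm). Growth corresponds to metabolic activity relative to the untreated growth control after correction of both with a blank of medium and dye.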

SMILES	growth (25 µM)	growth (100 µM)
Cc1cccc2c1N(C(=O)c1cc(Br)nn1-c1ncccc1Cl)CN(C(C)C)C2=O	94%	93.3%
CC(=O)Oc1ccccc1C(=O)Nc1ncc([N+](=O)[O-])s1	97.4%	104%
CC(C)(C)c1nc(-c2cccc(NS(=O)(=O)c3c(F)cccc3F)c2F)c(-c2ccnc(N)n2)s1	101%	104%
CCc1nn2c(Nc3ccncc3)cc(C)nc2c1-c1ccccc1	88.3%	92.6%
Cc1ccc(C(=O)Nc2ccc(CN3CCN(C)CC3)c(C(F)(F)F)c2)cc1C#Cc1cnc2cccnn12	20.7%	-2.57% (active)
O=C(Nc1cccc(-c2n[nH]c3ccc(-c4n[nH]c(C5CCCN5)n4)cc23)c1)C1CC1 (stereo not drawn)	102%	95%
CNC(=O)c1cc(-c2n[nH]c3ccc(-c4nc(C5CCCN5)n[nH]4)cc23)ccc1F (stereo not drawn)	105%	106%
N#Cc1ccc(C/C(=N/NC(=O)Nc2ccc(OC(F)(F)F)cc2)c2cccc(C(F)(F)F)c2)cc1	97%	96.1%
OC[C@H]1NC[C@H](O)[C@@H](O)[C@H]1O	94.7%	100%
C[C@H](NC(=O)c1cc2cccc(F)c2[nH]1)c1ccccc1	100%	90.3%
CCOc1ccc(-c2nc(NC(=O)Cc3cccc(OC)c3)sc2C)cc1	93.7%	80.5%
Cc1c2c(n3c(nc4ccccc43)c1C#N)N(CCN(C)C)CC2	64.5%	88.2%
CCCCc1nc(Cl)c(CO)n1Cc1ccc(-c2ccccc2-c2nn[nH]n2)cc1	105%	105%
C/C=C/C[C@@H](C)[C@@H](O)[C@H]1C(=O)N[C@@H](CC)C(=O)N(C)CC(=O)N(C)[C@@H](CC(C)C)C(=O)N[C@@H](C(C)C)C(=O)N(C)[C@@H](CC(C)C)C(=O)N[C@@H](C)C(=O)N[C@H](C)C(=O)N(C)[C@H](CC(C)C)C(=O)N(C)[C@@H](CC(C)C)C(=O)N(C)[C@@H](C(C)C)C(=O)N1C	113%	94.5%
NC1(c2ccc(-c3nc4ccn5c(O)nnc5c4cc3-c3ccccc3)cc2)CCC1	104%	14% (active)
CCCNc1nc(NC2CCCCC2)c2ccsc2n1	85.5%	88.3%
C[C@H](Cn1cnc2c(N)ncnc21)OCP(=O)(O)O	105%	107%
O=C(c1ccc(Nc2nccc(-c3ccc(Cl)cc3)n2)cc1)N1CC[C@@H](CO)C1	91.1%	89.6%
CCN1CCN(Cc2ccc(-c3cc4c(N[C@H](C)c5ccccc5)[nH]cnc-4n3)cc2)CC1	78.1%	49.3%
Nc1nc(C2CC2)cn1CC(O)c1ccc(Cl)cc1Cl (stereo not drawn)	86%	73.7%
CC(C)Oc1cccc(-c2ccc3nc(Nc4ncccc4N(C)C)cn3c2)n1	88.2%	93.4%
O=C(Nc1cccc(-c2cc3nc(Nc4ccc(N5CCOCC5)cc4)ncc3[nH]2)c1)C1CC1	89.7%	85.2%
COc1ccc(-c2cc3ncnc(N4CCN(CCN5CCCC5)CC4)c3s2)cc1	7.35% (active)	14.9% (active)
NC(=O)c1ncn([C@@H]2O[C@H](CO)[C@@H](O)[C@H]2O)n1	110%	102%
CN(C)CCCN1C(=O)c2[nH]nc(-c3ccc(Cl)cc3O)c2C1c1ccc(Cl)cc1 (stereo not drawn)	83.3%	25.4%
Cn1nc(-c2cccc(C#N)c2)c2cc(-c3n[nH]c(C4CCCN4)n3)ccc21 (stereo not drawn)	98.7%	94.2%
CCOc1ccccc1NC(=O)Cn1c(=O)n(Cc2ccccc2)c(=O)c2c(C)c(C(=O)N(C)C)sc21	92.1%	108%
O=C(c1ccc(Nc2nccc(-c3ccc(Cl)cc3)n2)cc1)N1CCS(=O)(=O)CC1	80.5%	98.8%
COc1cccc(-c2ccc(NC(=O)C3=C(C(=O)O)CCC3)c(F)c2)c1	109%	105%
